# Measurements: PubChem BioAssay (Tox21)
# A number with no mark means an inactive call. Inconclusive results are not listed. Where a call stands in place of a potency, no number is given. Calls of active or inactive are those of the source. Unless noted, calls come from the whole dose curve; as a rule, active = well fitted curve in the direction sought with a large enough effect in the repeat runs; inconclusive = weak or mixed curves; inactive = no such curve, though single readings can be large; an effect the other way counts as inactive or inconclusive.
# Experiments:
# [1] = biological target: Estrogen receptor (Homo sapiens) (UniProt P03372); assay: qHTS assay to identify small molecule antagonists of the estrogen receptor alpha (ER-alpha) signaling pathway using the BG1 cell line in the presence of 0.1 nM 17-beta-estradiol (AID 1259244); note: nearly all actives have a fitted effect of over 50% in size; note: potency is the fitted concentration of half-maximal effect
# Chain of Estrogen receptor (Homo sapiens) (P03372 whole entry, looked up): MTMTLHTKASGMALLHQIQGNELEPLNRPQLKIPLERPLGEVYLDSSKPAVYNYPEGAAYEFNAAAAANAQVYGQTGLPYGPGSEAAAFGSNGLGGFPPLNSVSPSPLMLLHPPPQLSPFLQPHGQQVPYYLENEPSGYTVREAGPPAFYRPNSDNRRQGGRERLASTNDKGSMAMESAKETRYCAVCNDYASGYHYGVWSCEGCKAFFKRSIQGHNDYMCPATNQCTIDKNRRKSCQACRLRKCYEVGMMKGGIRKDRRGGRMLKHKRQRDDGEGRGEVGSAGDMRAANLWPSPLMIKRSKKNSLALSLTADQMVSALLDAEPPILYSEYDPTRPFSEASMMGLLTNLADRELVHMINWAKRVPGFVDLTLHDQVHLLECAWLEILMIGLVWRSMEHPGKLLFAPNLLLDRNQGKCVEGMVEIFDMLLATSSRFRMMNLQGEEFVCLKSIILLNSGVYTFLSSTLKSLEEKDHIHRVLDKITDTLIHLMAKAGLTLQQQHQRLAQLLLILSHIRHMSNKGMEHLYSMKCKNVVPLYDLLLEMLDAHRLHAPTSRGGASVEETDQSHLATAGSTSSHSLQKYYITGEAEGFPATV
# Method in brief: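 Estradiol at 0.1 nM (final) stimulates the endogenous ER-alpha of VM7Luc4E2 cells carrying an ERE-driven luciferase; compounds are co-incubated 22 h at 37C and luciferase output quantified by luminescence.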
# [2] = qHTS assay to identify small molecule HDAC inhibitors (AID 1259364);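 note: wild-type HCT-116 cells with endogenous class I/II HDAC activity; top concentration of the series differs between compounds; nearly all actives have a fitted effect of over 45% in size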
# Method in brief: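 Read-out: luminescence of HDAC-Glo I/II reagent, 30 min RT, reflecting class I/II deacetylase activity in whole HCT-116 cells pre-exposed 2 h to DMSO-dissolved compounds.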
# [3] = qHTS assay to identify small molecule agonists of the sonic hedgehog signaling (Shh) pathway - cell viability counter screen (AID 1259366); note: nearly all actives have a fitted effect of over 50% in size
# Method in brief: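 After a 4hr attachment at 37C, NIH/3T3 cells bearing an integrated Gli1-driven luciferase reporter were dosed with compounds. Treatment lasted 24hr, with the final hour including CellTiter-Fluor for a fluorescence viability measurement.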
# [4] = qHTS assay to identify small molecule antagonists of the sonic hedgehog signaling (Shh) pathway - cell viability counter screen (AID 1259367); note: nearly all actives have a fitted effect of over 55% in size
# Method in brief: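 Seed 3T3 Gli1-Luc cells at 2,000 per well; incubate 4 hr; add compound in DMSO, then conditioned medium; incubate at 37C with 5% CO2; add CellTiter-Fluor after 23 hr; read fluorescence 1 hr later.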
# [5] = qHTS assay to identify small molecule agonists of the sonic hedgehog signaling (Shh) pathway (AID 1259368; calls by dose curve;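 note: NIH/3T3-derived 3T3Gli1-Luc cells carrying a stable Gli1-driven firefly luciferase reporter; series mostly up to about 92 µM; nearly all actives have a fitted effect of over 15% in size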)
# Method in brief: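 A Gli1 transcriptional response element controlled firefly luciferase in 3T3Gli1-Luc cells. Compounds and a positive control were added 4 hr after plating, and cells were incubated a further 24 hr at 37 C before luminescence detection.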
# [6] = qHTS assay to identify small molecule antagonists of the sonic hedgehog signaling (Shh) pathway (AID 1259369; calls by dose curve; note: nearly all actives have a fitted effect of over 45% in size; note: potency is the fitted concentration of half-maximal effect)
# Method in brief: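 For antagonist detection, the reporter line received test compounds together with conditioned medium, incubated 24hr at 37 C, 5% CO2, then luminescence was recorded following 30min room-temperature luciferase reagent incubation.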
# [7] = biological target: Estrogen receptor beta (Homo sapiens) (UniProt Q92731); assay: qHTS assay to identify small molecule agonists of the estrogen receptor beta (ER-beta) signaling pathway (AID 1259377; active = well fitted activation curve with a large enough effect in the signal ratio in the repeat runs, not every such curve was filed as active; the % refers to the signal ratio; note: potency is the fitted concentration of half-maximal effect)
# Chain of Estrogen receptor beta (Homo sapiens) (Q92731 whole entry, looked up): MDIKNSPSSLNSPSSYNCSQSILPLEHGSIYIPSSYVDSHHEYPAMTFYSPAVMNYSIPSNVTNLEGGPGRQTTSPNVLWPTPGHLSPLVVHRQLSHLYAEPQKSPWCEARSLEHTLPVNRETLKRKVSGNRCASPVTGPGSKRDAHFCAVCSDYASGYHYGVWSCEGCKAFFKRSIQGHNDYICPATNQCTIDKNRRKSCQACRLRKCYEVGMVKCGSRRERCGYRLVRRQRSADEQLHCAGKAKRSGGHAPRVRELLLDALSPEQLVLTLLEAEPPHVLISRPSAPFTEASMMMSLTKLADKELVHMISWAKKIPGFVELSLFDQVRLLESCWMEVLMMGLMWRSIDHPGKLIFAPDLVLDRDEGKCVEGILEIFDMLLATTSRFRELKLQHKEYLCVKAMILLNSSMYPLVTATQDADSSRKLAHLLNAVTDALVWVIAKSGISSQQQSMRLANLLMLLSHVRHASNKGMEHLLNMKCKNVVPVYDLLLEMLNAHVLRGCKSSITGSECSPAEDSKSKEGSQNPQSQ
# Method in brief: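 In HEK293T cells bearing a UAS-beta-lactamase reporter under ER-beta control, DMSO-delivered compounds were incubated for 16 hr at 37C. Activity was detected as fluorescence 2 hours after LiveBLAzer B/G FRET substrate addition.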
# [8] = biological target: Estrogen receptor beta (Homo sapiens) (UniProt Q92731); assay: qHTS assay to identify small molecule antagonists of the estrogen receptor beta (ER-beta) signaling pathway (AID 1259378; active = well fitted inhibition curve with a large enough effect in the signal ratio in the repeat runs, not every such curve was filed as active; the % refers to the signal ratio)
# Method in brief: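 ER-beta-UAS-bla HEK293T cells in 2% charcoal-stripped FBS medium treated with compound plus 1nM final 17-beta-estradiol for 16 hr at 37C. Beta-lactamase reporter read by FRET substrate fluorescence after 2 hours at room temperature.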
# [9] = qHTS assay to identify small molecule agonists of the androgen receptor (AR) signaling pathway in the presence of an antagonist - cell viability counter screen (AID 1259379); note: nearly all actives have a fitted effect of over 25% in size; note: potency is the fitted concentration of half-maximal effect
# Method in brief: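 Seed MDA-kb2 at 3,000 cells/well; incubate 5 hr, 37C, 0% CO2. Add nilutamide to 3.0uM final, then pin compounds at 15 concentrations. Incubate 16 hr. Add CellTiter-Fluor at 15 hr, read fluorescence after 1 hr.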
# [10] = qHTS assay to identify small molecule antagonists of the estrogen receptor beta (ER-beta) signaling pathway - cell viability counter screen (AID 1259382); note: nearly all actives have a fitted effect of over 55% in size; note: potency is the fitted concentration of half-maximal effect
# Method in brief: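 In this multiplexed counter screen, cells were seeded at 2,000 per well in medium with 2% charcoal-stripped FBS and incubated 6 hr before compound and 1nM final E2 were added. Sixteen hours later, ATP-based luminescence reported viability.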
# [11] = biological target: Estrogen receptor (Homo sapiens) (UniProt P03372); assay: qHTS assay to identify small molecule agonists of the estrogen receptor alpha (ER-alpha) signaling pathway in the presence of an antagonist (AID 1259383; calls by dose curve; note: nearly all actives have a fitted effect of over 15% in size; note: potency is the fitted concentration of half-maximal effect; for activation: top concentration of the series differs between compounds)
# Method in brief: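 Stably transfected VM7Luc4E2 reporter cells, kept 5 days in charcoal-stripped serum, received ICI-182,780 at 10.0nM final before compound addition. Following 22hr incubation at 37C and 5% CO2, luciferase signal was read by luminescence.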
# [12] = qHTS assay to identify small molecule agonists of the estrogen receptor alpha (ER-alpha) signaling pathway in the presence of an antagonist - cell viability counter screen (AID 1259386);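 note: cells exposed to compounds for 22 h at 37 °C before the viability read; nearly all actives have a fitted effect of over 30% in size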; note: potency is the fitted concentration of half-maximal effect
# Method in brief: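 Viability counter screen using VM7Luc4E2 (full-length ER-alpha, four ERE-luciferase). The cells were treated with compounds alongside ICI-182,780 10.0nM for 22hr, and live-cell protease fluorescence was quantified with CellTiter-Fluor.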
# [13] = biological target: Progesterone receptor (Homo sapiens) (UniProt P06401); assay: qHTS assay to identify small molecule agonists of the progesterone receptor (PR) signaling pathway (AID 1346784; calls by dose curve; note: nearly all actives have a fitted effect of over 30% in size)
# Chain of Progesterone receptor (Homo sapiens) (P06401 whole entry, looked up): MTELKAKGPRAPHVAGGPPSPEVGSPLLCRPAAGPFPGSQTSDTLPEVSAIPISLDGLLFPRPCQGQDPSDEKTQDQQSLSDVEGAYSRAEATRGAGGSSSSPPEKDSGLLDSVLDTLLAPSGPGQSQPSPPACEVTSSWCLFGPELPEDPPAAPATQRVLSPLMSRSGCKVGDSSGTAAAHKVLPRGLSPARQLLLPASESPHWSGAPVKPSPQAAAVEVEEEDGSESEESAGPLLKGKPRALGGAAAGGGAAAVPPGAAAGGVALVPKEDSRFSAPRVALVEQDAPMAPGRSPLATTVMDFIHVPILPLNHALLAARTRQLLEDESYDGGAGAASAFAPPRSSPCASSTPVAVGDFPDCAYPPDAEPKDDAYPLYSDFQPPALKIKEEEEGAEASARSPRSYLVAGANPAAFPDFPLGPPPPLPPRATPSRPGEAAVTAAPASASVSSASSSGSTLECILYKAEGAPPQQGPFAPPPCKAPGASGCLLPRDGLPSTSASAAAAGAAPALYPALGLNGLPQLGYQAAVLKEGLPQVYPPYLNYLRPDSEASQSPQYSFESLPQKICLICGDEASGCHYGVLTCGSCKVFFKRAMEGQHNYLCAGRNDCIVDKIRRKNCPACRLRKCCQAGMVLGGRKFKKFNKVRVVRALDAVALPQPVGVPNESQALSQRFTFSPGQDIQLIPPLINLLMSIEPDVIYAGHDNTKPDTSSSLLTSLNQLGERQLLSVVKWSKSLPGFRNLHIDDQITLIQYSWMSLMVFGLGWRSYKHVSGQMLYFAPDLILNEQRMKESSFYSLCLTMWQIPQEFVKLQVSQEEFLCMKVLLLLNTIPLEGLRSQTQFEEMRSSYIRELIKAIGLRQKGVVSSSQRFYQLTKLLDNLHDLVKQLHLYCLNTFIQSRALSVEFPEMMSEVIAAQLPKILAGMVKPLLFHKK
# Method in brief: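 Using charcoal-stripped serum (2%) to limit endogenous steroids, PR-UAS-bla HEK 293T cells received compounds for 16 hr at 37C after 6 hr plating; beta-lactamase FRET fluorescence was recorded following 2 hr substrate loading at room temperature.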
# [14] = biological target: Progesterone receptor (Homo sapiens) (UniProt P06401); assay: qHTS assay to identify small molecule antagonists of the progesterone receptor (PR) signaling pathway (AID 1346795; active = well fitted inhibition curve with a large enough effect in the signal ratio in the repeat runs, not every such curve was filed as active; the % refers to the signal ratio; note: potency is the fitted concentration of half-maximal effect)
# Method in brief: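 Inhibition of R5020-induced (1 nM final) beta-lactamase reporter signal in PR-UAS-bla HEK293T cells was scored by FRET fluorescence after overnight (16 hr) compound treatment.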
# [15] = qHTS assay to identify small molecule agonists of the estrogen receptor beta (ER-beta) signaling pathway - cell viability counter screen (AID 1259380); note: nearly all actives have a fitted effect of over 30% in size; note: potency is the fitted concentration of half-maximal effect
# Method in brief: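 CellTiter-Glo read, 30 min RT, same wells as bla assay; cells ER-beta-UAS-bla HEK293T; 16 hr compound, 37C; medium 2% charcoal-stripped FBS.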
# [16] = qHTS assay to identify small molecule agonists or antagonists of the thyroid stimulating hormone receptor (TSHR) signaling pathway - wild type cell line counter screen (AID 1259384; calls by dose curve)
# Method in brief: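 Wild-type Hek293 cells, 800/well, 18 h at 37C, then compound with Ro20-1724 for 30 min RT. cAMP by HTRF (cAMP-d2/anti-cAMP cryptate), 1 h RT, fluorescence read. 15 concentrations, triplicates.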
# [17] = biological target: Thyrotropin receptor (Homo sapiens) (UniProt P16473); assay: qHTS assay to identify small molecule antagonists of the thyroid stimulating hormone receptor (TSHR) signaling pathway (AID 1259385; calls by dose curve; note: nearly all actives have a fitted effect of over 20% in size)
# Chain of Thyrotropin receptor (Homo sapiens) (P16473 whole entry, looked up): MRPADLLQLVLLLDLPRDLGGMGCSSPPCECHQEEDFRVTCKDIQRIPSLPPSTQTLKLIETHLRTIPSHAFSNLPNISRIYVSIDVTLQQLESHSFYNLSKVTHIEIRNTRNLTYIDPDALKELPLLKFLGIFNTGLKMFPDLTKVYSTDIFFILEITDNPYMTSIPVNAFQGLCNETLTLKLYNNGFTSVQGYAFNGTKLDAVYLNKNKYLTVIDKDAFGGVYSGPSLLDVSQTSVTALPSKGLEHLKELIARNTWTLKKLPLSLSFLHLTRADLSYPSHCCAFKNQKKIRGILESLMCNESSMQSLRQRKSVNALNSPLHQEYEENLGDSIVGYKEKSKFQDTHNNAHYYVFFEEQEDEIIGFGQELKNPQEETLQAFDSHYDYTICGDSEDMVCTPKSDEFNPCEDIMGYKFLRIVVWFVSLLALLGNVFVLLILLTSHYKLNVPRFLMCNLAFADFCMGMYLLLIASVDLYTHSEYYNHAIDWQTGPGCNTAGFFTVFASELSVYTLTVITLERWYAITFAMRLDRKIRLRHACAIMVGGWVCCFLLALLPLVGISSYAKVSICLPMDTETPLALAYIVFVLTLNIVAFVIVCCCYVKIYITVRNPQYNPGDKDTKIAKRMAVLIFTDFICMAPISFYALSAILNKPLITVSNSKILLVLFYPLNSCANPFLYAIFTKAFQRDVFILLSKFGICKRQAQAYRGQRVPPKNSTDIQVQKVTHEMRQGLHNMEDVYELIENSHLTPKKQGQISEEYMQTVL
# Method in brief: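 TSHR-HEK293 cells (800/well) plated 18 h, then compounds with Ro20-1724 and TSH at 1.5 ng/mL final, 30 min at room temperature. cAMP quantified by HTRF (cAMP-d2/anti-cAMP-cryptate, 1 h); 15 concentrations in triplicate.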
# [18] = qHTS assay to identify small molecule HDAC inhibitors - cell viability counter screen (AID 1259365); note: series mostly up to about 92 µM; nearly all actives have a fitted effect of over 50% in size
# Method in brief: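 Following a 2hr exposure of overnight-plated wild-type HCT-116 cells to DMSO-delivered compounds, CellTiter-Glo was added and luminescence recorded after 30min at room temperature.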
# [19] = qHTS assay to identify small molecule phospholipidosis (PLD) inducers (AID 1259344; active = well fitted curve in the direction sought with a large enough effect; an effect the other way counts as inactive or inconclusive)
# Method in brief: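 Quantitative HTS in HepG2: compound plus LipidTOX Red dye for 24 h, paraformaldehyde fixation with Hoechst 33342, widefield high-content imaging; amiodarone as positive and DMSO as negative control.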
# [20] = biological target: Androgen receptor (Homo sapiens) (UniProt P10275); assay: qHTS assay to identify small molecule agonists of the androgen receptor (AR) signaling pathway in the presence of an antagonist (AID 1259381; calls by dose curve; note: nearly all actives have a fitted effect of over 15% in size)
# Chain of Androgen receptor (Homo sapiens) (P10275 whole entry, looked up): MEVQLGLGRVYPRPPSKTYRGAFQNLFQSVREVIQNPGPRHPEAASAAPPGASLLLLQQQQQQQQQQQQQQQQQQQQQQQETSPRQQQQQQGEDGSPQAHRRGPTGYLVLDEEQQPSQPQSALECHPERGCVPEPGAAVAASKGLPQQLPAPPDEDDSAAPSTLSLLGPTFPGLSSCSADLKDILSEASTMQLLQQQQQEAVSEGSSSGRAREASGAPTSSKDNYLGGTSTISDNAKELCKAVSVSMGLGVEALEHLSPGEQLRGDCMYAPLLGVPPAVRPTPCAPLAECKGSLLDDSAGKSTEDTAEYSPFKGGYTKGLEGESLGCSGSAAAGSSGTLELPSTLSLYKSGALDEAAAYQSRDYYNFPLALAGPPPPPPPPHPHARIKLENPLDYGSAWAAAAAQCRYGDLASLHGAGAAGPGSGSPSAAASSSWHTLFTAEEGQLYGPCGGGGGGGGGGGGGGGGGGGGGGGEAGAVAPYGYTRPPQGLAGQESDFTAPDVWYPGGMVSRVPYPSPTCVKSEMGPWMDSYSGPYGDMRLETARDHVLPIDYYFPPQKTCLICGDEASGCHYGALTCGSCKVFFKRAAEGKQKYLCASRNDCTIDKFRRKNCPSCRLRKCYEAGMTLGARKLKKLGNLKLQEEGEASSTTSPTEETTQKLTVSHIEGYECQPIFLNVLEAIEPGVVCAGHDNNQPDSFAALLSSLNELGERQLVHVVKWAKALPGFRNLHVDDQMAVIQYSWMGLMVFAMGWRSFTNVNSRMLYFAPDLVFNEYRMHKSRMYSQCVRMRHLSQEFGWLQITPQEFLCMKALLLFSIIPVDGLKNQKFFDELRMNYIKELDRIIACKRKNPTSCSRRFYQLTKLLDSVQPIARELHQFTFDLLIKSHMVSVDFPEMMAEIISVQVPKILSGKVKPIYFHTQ
# Method in brief: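 Test compounds at 15 concentrations were incubated for 16hr with MDA-kb2 reporter cells in presence of 3.0uM nilutamide (final). Signal: ONE-Glo luciferase luminescence.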
SMILES,Potency [1],Potency [2],Potency [3],Potency [4],outcome [5],Potency [6],Potency [7],Potency [8],Potency [9],Potency [10],Potency [11],Potency [12],outcome [13],Potency [14],Potency [15],Potency [16],Potency [17],outcome [18],Potency [19],Potency [20]
CCOC(=O)CC(=O)c1cc(F)c(Cl)nc1Cl,inactive,inactive,inactive,inactive,inactive,inactive,inactive,inactive,inactive,inactive,inactive,inactive,inactive,inactive,,,,,,
Cc1cccc(OCCOc2cccc(C)c2)c1,inactive,,inactive,inactive,inactive,inactive,inactive,inactive,inactive,inactive,inactive,inactive,inactive,,inactive,inactive,inactive,,,
CCCCCOC(=O)COc1cc(N2C(=O)C3=C(CCCC3)C2=O)c(F)cc1Cl,inactive,,inactive,inactive,inactive,inactive,inactive,inactive,inactive,inactive,inactive,inactive,inactive,,,inactive,inactive,inactive,,
CC(=O)/C(C)=C/C1C(C)=CCCC1(C)C (stereo not given),inactive,,inactive,inactive,inactive,inactive,,,inactive,inactive,inactive,inactive,inactive,inactive,,inactive,inactive,,,
CCCCCc1ccc(N)cc1,inactive,,inactive,inactive,inactive,inactive,inactive,inactive,inactive,inactive,inactive,inactive,,,,inactive,inactive,inactive,,
CC1(C)[C@H]2CC[C@]1(C)[C@H](O)C2,,inactive,inactive,inactive,inactive,inactive,inactive,inactive,inactive,inactive,,inactive,inactive,inactive,inactive,inactive,inactive,inactive,inactive,
C#CCOC(=O)[C@@H](C)Oc1ccc(Oc2ncc(Cl)cc2F)cc1,inactive,,inactive,,inactive,inactive,inactive,,inactive,inactive,inactive,inactive,inactive,inactive,,inactive,inactive,inactive,,
C=C(C)C(=O)OCCN(C)C,inactive,inactive,inactive,inactive,inactive,inactive,inactive,inactive,inactive,inactive,inactive,inactive,inactive,inactive,,,,,,
O=C(O)c1cn(C2CC2)c2cc(Cl)c(F)cc2c1=O,inactive,,inactive,inactive,,inactive,inactive,,inactive,inactive,inactive,inactive,,inactive,,inactive,inactive,inactive,,inactive
CCCCCCCCCC(=O)OCC,inactive,inactive,,inactive,inactive,inactive,,inactive,inactive,inactive,inactive,inactive,,inactive,inactive,inactive,inactive,,,
COCCCCCCCCOCCC[Si](C)(O[Si](C)(C)C)O[Si](C)(C)C,17.2 µM (active),inactive,inactive,,inactive,inactive,inactive,,17.2 µM (active),inactive,inactive,24.3 µM (active),inactive,,,,inactive,,,
c1ccc(CNCc2ccccc2)cc1,inactive,,inactive,inactive,inactive,inactive,inactive,inactive,inactive,inactive,inactive,inactive,inactive,inactive,inactive,,inactive,inactive,,
CC[C@@H]1C[C@H](N(Cc2cc(C(F)(F)F)cc(C(F)(F)F)c2)C(C)=O)c2cc(C(F)(F)F)ccc2N1C(=O)OC(C)C,inactive,inactive,inactive,inactive,inactive,9.69 µM (active),inactive,,inactive,inactive,inactive,inactive,inactive,inactive,,,,,,
CC/C(=C\C(=N/O)C(N)=O)C(C)[N+](=O)[O-] (stereo not given),inactive,,inactive,inactive,inactive,,inactive,inactive,inactive,inactive,inactive,inactive,inactive,inactive,inactive,inactive,inactive,inactive,,
FC(F)(F)C(F)(F)C(F)(F)C(F)(F)C(F)(F)C(F)(F)CCI,inactive,inactive,inactive,inactive,inactive,inactive,,,inactive,inactive,inactive,inactive,inactive,inactive,inactive,inactive,inactive,,,
Oc1ccc(Sc2ccc(O)cc2)cc1,inactive,inactive,inactive,inactive,inactive,20.3 µM (active),6.42 µM (active),,inactive,inactive,14.4 µM (active),inactive,,18.1 µM (active),,inactive,,,,
CN1CCC(=C2c3ccccc3C=Cc3ccccc32)CC1,,inactive,inactive,inactive,inactive,0.335 µM (active),inactive,inactive,inactive,21.1 µM (active),inactive,inactive,,,26.6 µM (active),inactive,inactive,inactive,inactive,
